# TrxR1 substrate: is turned over as a substrate by rat TrxR1; hit rate 0.01% among 390,000; purified TrxR1 substrate turnover, NADPH consumption readout; Potency, µM (highest dose often 114 µM), for the others: at the top dose activity change, negative = substrate turnover; also: nearly all actives have a fitted effect of over 50% in size
#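 Rat TrxR1, dispensed at 90 nM, was prereduced with 400 uM NADPH (final) for 5 min at ~22 deg C, then incubated with compound 15 min before 400 uM selenite. A first-read NADPH fluorescence drop versus no-compound background flagged substrates.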
# Eya2 phos inh: inhibitors of human Eya2 phosphatase activity. O00167. recombinant Eya2, OMFP fluorescence dephosphorylation (OMFP is methylfluorescein phosphate). Potency, µM (doses to about 76.9 µM), for inactives: top-dose activity, negative = inhibition, most hits filed as inhibitors. hit rate 0.006% among 330,000
#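 Eya2 protein (added as 0.2 uM solution) was preincubated with compound for 10 min at ambient temperature in 50 mM HEPES pH 7.5, 50 mM NaCl, 5 uM MgCl2, 0.05% BSA, 1 mM DTT. OMFP (added at 50 uM) then reacted 10 min; fluorescence read at 485/525 nm.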
# IDH1 R132H inh: human IDH1 R132H inhibition | Potency, µM (highest dose often 76.6 µM), inactives show top-dose activity change, negative = inhibition, most hits filed as inhibitors | hit rate 0.093% among 390,000 | O75874 | AID 602179 | IDH1-R132H enzyme, NADPH consumption, diaphorase/resazurin fluorescence; also: nearly all actives have a fitted effect of over 65% in size
# Target sequence (O75874 whole entry R132H, stated change not applied): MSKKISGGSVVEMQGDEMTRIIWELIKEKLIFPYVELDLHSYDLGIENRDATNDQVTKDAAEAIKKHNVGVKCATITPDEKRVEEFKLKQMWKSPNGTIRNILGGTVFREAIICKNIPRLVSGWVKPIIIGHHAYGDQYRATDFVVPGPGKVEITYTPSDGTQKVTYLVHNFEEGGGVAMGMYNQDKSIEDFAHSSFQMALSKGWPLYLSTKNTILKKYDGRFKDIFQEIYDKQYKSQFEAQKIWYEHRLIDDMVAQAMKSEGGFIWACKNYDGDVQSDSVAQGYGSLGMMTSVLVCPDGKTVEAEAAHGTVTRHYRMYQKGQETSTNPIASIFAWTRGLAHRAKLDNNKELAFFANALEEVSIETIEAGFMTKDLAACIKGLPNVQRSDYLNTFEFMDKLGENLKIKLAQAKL
#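 IDH1-R132H (0.5 ug/mL dispensed) in pH 7.5 Tris buffer was preincubated 30 min with compound, then given a substrate mix of 0.016 mM NADPH and 2 mM alpha-KG for 80 min at room temperature; remaining NADPH was read by diaphorase/resazurin fluorescence.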
# RGS4 inhibitor: human RGS4 inhibition. P49798. Transcreener GDP fluorescence polarization, RGS4-accelerated GTP hydrolysis. Potency, µM (highest dose often 114 µM), for the others: at the top dose activity change, negative = inhibition, usual class: inhibitors. hit rate 0.039% among 390,000. AID 504845; also: nearly all actives have a fitted effect of over 75% in size
#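 MLSMR compounds (23 nl, pin-transferred) preincubated 10 min at room temperature with a 500nM (2x) first reagent, then RGS4 at 900nM (2x) plus Transcreener GDP mix added; fluorescence polarization (620/688 nm) read before and after 90 min at 30 °C.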
# TrxR1 inh: inhibitors of rat thioredoxin reductase 1 | AID 588453 | hit rate 1% among 390,000 | Potency, µM (series often up to 114 µM), for the others: at the highest dose activity change, negative = inhibition, actives largely listed as inhibitors | recombinant rTrxR1, NADPH fluorescence consumption, selenite substrate; also: nearly all actives have a fitted effect of over 65% in size
#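 Rat TrxR1 (90 nM in the dispensed reagent) was pre-reduced with 400 uM NADPH for 5 min at room temperature, then incubated with compound for 15 min. After 400 uM selenite was added, NADPH fluorescence (Ex 340/Em 450 nm) was followed for 8 min.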
# The depositor's hits bear a star; i = inactive; ? = inconclusive; nt = not tested or not shown; ! = repeats disagree; [ ] = dose if it differs, or a comment. Rows were chosen to be rich in hits. Some 1.1% of all compounds tested hit in one or more screens of this group. Calls follow the shape of the dose curve; as a rule, active = well fitted curve in the direction sought with a large enough effect; inconclusive = small, poorly fitted or top-dose-only effect, or another doubt; inactive = no such curve, though single readings can be large; an effect the other way counts as inactive or inconclusive. % is scaled to controls: 0 for no effect and ±100 for the full control effect; potency is read from the fitted curve at half-maximal effect.
SMILES,TrxR1 substrate,Eya2 phos inh,IDH1 R132H inh,RGS4 inhibitor,TrxR1 inh
CCOC(=O)N1C=CC=C[C@@H]2[C@@H](N3C(=O)c4ccccc4C3=O)C(=O)N21,6.6%,5.5%,-2.6%,-5.5%,15.8µM*
CCOC(=O)c1cc2sc(C)cc2n1CCCN1C(=O)c2ccccc2C1=O,-2.9%,6.3%,10.0%,-16.9%,4.0%
Cn1c(=O)[nH]c(=O)c2c1nc(Br)n2CCC(=O)c1ccccc1,5.3%[57.1 µM],-2.8%,1.2%,14.6%[11.4 µM],17.8µM*
CCSc1ncc(Cl)c(C(=O)Nc2ccccc2OC)n1,4.0%,2.9%,-5.9%,18.3%,23.5%
NS(=O)(=O)c1cc(C(=O)OCC(=O)Nc2ccccc2[N+](=O)[O-])ccc1Cl,3.4%[57.1 µM],3.9%,-1.2%,1.5%,-1.9%[57.1 µM]
CCc1c(C)sc(NC(=O)c2noc(C)c2[N+](=O)[O-])c1C#N,-8.7%,-18.0%,-1.0%,-38.9%,12.6µM*
COc1ccc(NC2=C(Cl)C(=O)N(c3ccccc3)C2=O)c(OC)c1,2.3%,-29.4%,-11.2%,3.8%,12.6µM*
O=C(CC1(O)C(=O)N(CCc2ccccc2)c2ccccc21)c1ccco1 (stereo unspecified),13.2%[57.1 µM],1.0%,13.0%,-11.8%,4.1%[57.1 µM]
NC(=S)NN=C1c2ccccc2-c2c(F)c(F)c(F)c(F)c21,-10.1%,nt,2.5%,?,56.2µM*
CCc1ccc(-c2nc(CS(=O)CC(=O)NCCCN3CCOCC3)c(C)o2)cc1 (stereo unspecified),9.9%,2.7%,-2.3%,3.5%[11.4 µM],20µM*
COc1ccccc1C(=O)OCC(=O)NC(=O)NC1CCCCC1,-3.4%,-10.1%,4.7%,-20.5%,-8.1%
Cc1sc(NC(=O)c2ccco2)c(C(c2cccnc2)N2CCN(CCO)CC2)c1C (stereo unspecified),-3.7%,2.4%,4.9%,-3.7%,-7.9%
CN1C(=CC=C2C=C(I)C(=O)C(I)=C2)C(C)(C)c2ccccc21,-5.2%,-10.5%,46.5µM*,13.2%,-1.0%
CCOc1cc(C2c3c(-c4ccccc4O)n[nH]c3C(=O)N2Cc2cccnc2)ccc1O (stereo unspecified),1.0%,nt,6.8%,5.7%,16.8%
CNC(=O)COC(=O)c1cc(-c2ccco2)nc2ccccc12,1.3%[57.1 µM],-18.4%,0.0%,-92.8%[56.9 µM],10µM*
CC(C)CC(=O)NC(Nc1ccc([N+](=O)[O-])cc1)C(Cl)(Cl)Cl (stereo unspecified),-7.9%,-0.9%,2.3%,-11.2%,-9.5%
Cc1nc2scc(-c3ccccc3)c2c(=O)n1N,-7.7%,-6.8%[15.4 µM],1.7%,-13.0%,-1.9%
COCCCNC(=O)/C(C#N)=C/c1c(N2CCN(c3ccccc3)CC2)nc2c(C)cccn2c1=O,20.5%,-9.7%,7.4%,12.1%,-26.1%
COc1ccc(C2c3c(oc4ccccc4c3=O)C(=O)N2CCCN2CCOCC2)cc1 (stereo unspecified),3.2%,nt,-5.5%,-33.7%,35.5µM*
COc1ccc(S(=O)(=O)N2CCN(c3ncccn3)CC2)cc1[N+](=O)[O-],6.8%,-7.1%,-3.6%,9.1%,22.7%
COc1ccc(C(C)=O)cc1COc1cccnc1[N+](=O)[O-],-1.6%[57.1 µM],-6.2%,-5.2%,-14.3%,13.5%[0.0914 µM]
CCCC(=O)NCc1ccc2c(c1)cc(C)n2C,-3.9%,23.4%,-0.4%,0.7%,18.2%
CC1=C(/C=C/C(C)=C/C=C/C(C)=C/CO)C(C)(C)CCC1,-0.2%,nt,-14.5%,-10.1%,50.1µM*
O=C1NC(=S)NC1=Cc1ccco1,-10.4%,nt,-11.0%,-40.4%,7.94µM*
CCn1nc(C)cc1-c1nnc(Sc2ncc([N+](=O)[O-])s2)n1C,-9.8%,3.5%,-3.0%,?,0.355µM*
O=c1ccc2ccc(O)cc2o1,i,nt,5.1%,-13.3%,79.4µM*
